According to PubChem BioAssay AID1159580 (chemical genetic matrix, 2015):
Screen size: about 5,500 compounds; about 2,000 (36%) were called active. About 18% were inconclusive and are not listed. The list shows a part of the results. A number with no mark means an inactive call. No stated cut-off is given here; in the data, active means normalized growth mostly below about 0.91 (no sharp cut-off); inconclusive means no clear call, values can overlap the other calls; inactive means mostly above about 0.92.

Test: chemical genetic growth profiling, strain panel (AID 1159580);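 further: tested at 20 µM; growth read once vehicle control cultures reached saturation at 30 °C; 1 = growth at the plate median or of vehicle wells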
Conditions: growth OD
[1] = S. cerevisiae deletion strains, locus YJR075W, strain HOC1, stronger effect = lower value
[2] = S. cerevisiae deletion strains, locus YMR307W, strain GAS1, stronger effect = lower value
[3] = S. cerevisiae deletion strains, locus YNL322C, strain KRE1, stronger effect = lower value
[4] = S. cerevisiae deletion strains, locus YPL055C, strain LGE1, stronger effect = lower value
[5] = S. cerevisiae deletion strains, locus YPL241C, strain CIN2, stronger effect = lower value
[6] = S. cerevisiae deletion strains, locus YAL013W, strain DEP1, stronger effect = lower value
[7] = S. cerevisiae deletion strains, locus YBR229C, strain ROT2, stronger effect = lower value
[8] = S. cerevisiae deletion strains, locus YDL101C, strain DUN1, stronger effect = lower value
[9] = S. cerevisiae deletion strains, locus YDL134C, strain PPH21, stronger effect = lower value
[10] = S. cerevisiae deletion strains, locus YDR150W, strain NUM1, stronger effect = lower value
[11] = S. cerevisiae deletion strains, locus YEL061C, strain CIN8, stronger effect = lower value
[12] = S. cerevisiae deletion strains, locus YGR078C, strain PAC10, stronger effect = lower value
[13] = S. cerevisiae deletion strains, locus YHR030C, strain SLT2, stronger effect = lower value
[14] = S. cerevisiae deletion strains, locus YHR087W, strain rtc3, stronger effect = lower value
[15] = S. cerevisiae deletion strains, locus YJR043C, strain POL32, stronger effect = lower value
[16] = S. cerevisiae deletion strains, locus YKL190W, strain CNB1, stronger effect = lower value
[17] = S. cerevisiae deletion strains, locus YLR039C, strain RIC1, stronger effect = lower value
[18] = S. cerevisiae deletion strains, locus YLR058C, strain SHM2 (second series), stronger effect = lower value
[19] = S. cerevisiae deletion strains, locus YLR085C, strain ARP6, stronger effect = lower value
[20] = S. cerevisiae deletion strains, locus YLR262C, strain YPT6, stronger effect = lower value
[21] = S. cerevisiae deletion strains, locus YML094W, strain GIM5, stronger effect = lower value
[22] = S. cerevisiae deletion strains, locus YMR219W, strain ESC1, stronger effect = lower value
[23] = S. cerevisiae deletion strains, locus YMR263W, strain SAP30, stronger effect = lower value
[24] = S. cerevisiae deletion strains, locus YNL153C, strain GIM3, stronger effect = lower value
[25] = S. cerevisiae deletion strains, locus YNL298W, strain CLA4 (second series), stronger effect = lower value
[26] = S. cerevisiae deletion strains, locus YNR030W, strain Alg12, stronger effect = lower value
[27] = S. cerevisiae deletion strains, locus YPR135W, strain CTF4, stronger effect = lower value
[28] = S. cerevisiae deletion strains, locus YCL061C, strain MRC1, stronger effect = lower value
[29] = S. cerevisiae deletion strains, locus YGR229C, strain SMI1, stronger effect = lower value

Which normalized growth (S. cerevisiae deletion strains, locus YAL040C, strain CLN3, stronger effect = lower value) does the source give for `Nc1ccc(CCNc2ncnc3c2ncn3C2OC(CO)C(O)C2O)cc1` (stereo unspecified) here?
The normalized growth was 1.03.

And the normalized growth (S. cerevisiae deletion strains, locus YCL061C, strain MRC1 (second series), stronger effect = lower value)?
Its normalized growth is 0.997.

What about the normalized growth (S. cerevisiae deletion strains, locus YDR363W, strain ESC2, stronger effect = lower value) of the same compound?
The normalized growth was 0.988.

And the normalized growth (S. cerevisiae deletion strains, locus YER002W, strain NOP16, stronger effect = lower value)?
Its normalized growth is 0.991.

And the normalized growth [1]?
Its normalized growth is 1.

What about the normalized growth [2] of the same compound?
The normalized growth was 1.02.

And the normalized growth (S. cerevisiae deletion strains, locus YNL175C, strain NOP13, stronger effect = lower value)?
The normalized growth was 0.985.

And the normalized growth (S. cerevisiae deletion strains, locus YNL197C, strain WHI3, stronger effect = lower value)?
The normalized growth was 1.01.

What about the normalized growth (S. cerevisiae deletion strains, locus YNL224C, strain SQS1, stronger effect = lower value) of the same compound?
Its normalized growth is 0.977.

And the normalized growth [3]?
Its normalized growth is 0.995.

And the normalized growth (S. cerevisiae deletion strains, locus YOR083W, strain WHI5 (second series), stronger effect = lower value)?
The normalized growth was 0.995.

And the normalized growth [4]?
The normalized growth was 0.986.

What about the normalized growth [5] of the same compound?
Its normalized growth is 0.999.

Which normalized growth [6] does the source give for `OCc1nccn1Cc1ccc(Cl)cc1` here?
The normalized growth was 1.02.

What about the normalized growth [7] of the same compound?
Its normalized growth is 1.

What about the normalized growth [8] of the same compound?
Its normalized growth is 1.03.

What about the normalized growth [9] of the same compound?
Its normalized growth is 1.02.

And the normalized growth [10]?
Its normalized growth is 1.05.

And the normalized growth [11]?
The normalized growth was 1.

And the normalized growth [12]?
The normalized growth was 1.

And the normalized growth [13]?
The normalized growth was 0.288 (active).

What about the normalized growth [14] of the same compound?
Its normalized growth is 0.983.

And the normalized growth [15]?
Its normalized growth is 1.03.

And the normalized growth [1]?
The normalized growth was 0.944.

And the normalized growth [16]?
Its normalized growth is 0.999.

And the normalized growth [17]?
The normalized growth was 0.889.

And the normalized growth [18]?
The normalized growth was 0.998.

What about the normalized growth [19] of the same compound?
The normalized growth was 1.02.

And the normalized growth [20]?
The normalized growth was 0.849.

And the normalized growth [21]?
Its normalized growth is 0.983.

What about the normalized growth [22] of the same compound?
The normalized growth was 1.01.

And the normalized growth [23]?
The normalized growth was 1.04.

What about the normalized growth [2] of the same compound?
The normalized growth was 1.51 [resistant] (active).

And the normalized growth [24]?
Its normalized growth is 1.02.

What about the normalized growth [25] of the same compound?
The normalized growth was 0.923.

What about the normalized growth [3] of the same compound?
Its normalized growth is 1.

What about the normalized growth [26] of the same compound?
The normalized growth was 0.947.

What about the normalized growth [4] of the same compound?
Its normalized growth is 1.08.

What about the normalized growth [5] of the same compound?
The normalized growth was 1.02.

What about the normalized growth [27] of the same compound?
The normalized growth was 1.03.

For `COC(=O)c1cscc1Sc1ccc(Cl)cc1`, which normalized growth [6] is on record?
Its normalized growth is 0.948.

And the normalized growth [7]?
The normalized growth was 0.953.

What about the normalized growth [28] of the same compound?
The normalized growth was 0.978.

And the normalized growth [8]?
Its normalized growth is 0.961.

What about the normalized growth [9] of the same compound?
Its normalized growth is 0.82 (active).

And the normalized growth [10]?
The normalized growth was 0.983.

What about the normalized growth [11] of the same compound?
Its normalized growth is 0.931.

And the normalized growth [12]?
The normalized growth was 0.956.

What about the normalized growth [13] of the same compound?
The normalized growth was 0.319 (active).

What about the normalized growth [14] of the same compound?
The normalized growth was 0.944.

What about the normalized growth (S. cerevisiae deletion strains, locus YJL187C, strain SWE1, stronger effect = lower value) of the same compound?
Its normalized growth is 0.995.

What about the normalized growth [15] of the same compound?
The normalized growth was 0.987.

What about the normalized growth [1] of the same compound?
Its normalized growth is 0.943.

And the normalized growth [17]?
The normalized growth was 0.747 (active).

What about the normalized growth [18] of the same compound?
Its normalized growth is 0.955.

What about the normalized growth [19] of the same compound?
Its normalized growth is 0.664 (active).

And the normalized growth [20]?
Its normalized growth is 0.771 (active).

And the normalized growth [21]?
The normalized growth was 0.914.

And the normalized growth [22]?
Its normalized growth is 0.96.

What about the normalized growth [23] of the same compound?
Its normalized growth is 0.989.

What about the normalized growth [24] of the same compound?
Its normalized growth is 0.968.

What about the normalized growth [25] of the same compound?
Its normalized growth is 0.916.

What about the normalized growth [3] of the same compound?
Its normalized growth is 0.939 (active).

And the normalized growth [26]?
Its normalized growth is 0.848 (active).

What about the normalized growth [4] of the same compound?
The normalized growth was 0.998.

What about the normalized growth [5] of the same compound?
Its normalized growth is 0.845 (active).

And the normalized growth [27]?
The normalized growth was 0.565 (active).

And the normalized growth (S. cerevisiae strains, strain wild type, stronger effect = lower value)?
The normalized growth was 0.949.

With `COc1cscc1C(N)=O` as the compound, how does the normalized growth [6] read?
The normalized growth was 1.01.

What about the normalized growth [7] of the same compound?
Its normalized growth is 0.984.

And the normalized growth [28]?
The normalized growth was 1.02.

What about the normalized growth [8] of the same compound?
Its normalized growth is 1.

And the normalized growth [10]?
Its normalized growth is 1.06.

And the normalized growth [11]?
Its normalized growth is 0.959.

And the normalized growth [12]?
Its normalized growth is 1.01.

What about the normalized growth [29] of the same compound?
Its normalized growth is 0.99.

What about the normalized growth [13] of the same compound?
Its normalized growth is 1.06.

And the normalized growth [14]?
The normalized growth was 1.03.

And the normalized growth [15]?
Its normalized growth is 1.04.

And the normalized growth [1]?
The normalized growth was 1.04.

And the normalized growth [17]?
Its normalized growth is 1.01.

What about the normalized growth [18] of the same compound?
The normalized growth was 0.997.

What about the normalized growth [19] of the same compound?
Its normalized growth is 0.965.

What about the normalized growth [20] of the same compound?
The normalized growth was 0.998.

What about the normalized growth [21] of the same compound?
Its normalized growth is 0.979.

And the normalized growth [22]?
Its normalized growth is 0.987.

And the normalized growth [23]?
Its normalized growth is 1.06.

What about the normalized growth [2] of the same compound?
The normalized growth was 0.966.

What about the normalized growth [24] of the same compound?
Its normalized growth is 1.01.

And the normalized growth [25]?
Its normalized growth is 0.969.

What about the normalized growth [3] of the same compound?
The normalized growth was 0.996.

And the normalized growth [26]?
Its normalized growth is 1.01.

And the normalized growth [4]?
Its normalized growth is 1.12.

And the normalized growth [5]?
Its normalized growth is 0.957.

What about the normalized growth [27] of the same compound?
Its normalized growth is 1.14.

Which results are given for `COC(=O)c1ccsc1N`?
normalized growth [6]: 0.988; normalized growth [7]: 1; normalized growth [8]: 1.01; normalized growth [10]: 1.07; normalized growth [11]: 0.985; normalized growth [12]: 1; normalized growth [29]: 0.981; normalized growth [13]: 1.09; normalized growth [14]: 0.995; normalized growth [15]: 1.02; normalized growth [1]: 1.01; normalized growth [16]: 0.99; normalized growth [17]: 1; normalized growth [18]: 0.983; normalized growth [19]: 0.94; normalized growth [20]: 1.14; normalized growth [21]: 0.97; normalized growth [22]: 0.993; normalized growth [23]: 1.02; normalized growth [24]: 1; normalized growth [25]: 0.963; normalized growth [3]: 0.992; normalized growth [26]: 0.976; normalized growth [4]: 0.986; normalized growth [5]: 0.958; normalized growth [27]: 1.11
